# Screening data from PubChem BioAssay.
# Shown are actives, neighbours in structure and some others; about 3.7% of the full set was active somewhere.
# MazEF act = activators of E. coli MazEF toxin-antitoxin RNase, primary screen, biochemical, fluorescence, uHTS; Endoribonuclease toxin MazF (Escherichia coli (strain K12)), P0AE70; FAM/BHQ RNA-DNA oligo cleavage fluorescence, 5 h; activation, % at 20 µM; 350,000 tested, 0.32% active; AID 504720, 2011; in the data active = activation above about 50%
# Anthrax LF prot = Bacillus anthracis LF protease inhibitors, primary screen, biochemical, multiplex microsphere, MLPCN library; AID 588501, 2011; multiplex microsphere protease cleavage assay; 360,000 tested, 0.12% active; inhibition, % at 10 µM; also: plate controls were buffer without enzyme for full effect and enzyme alone for no effect
# Target sequence (P15917 whole entry, looked up): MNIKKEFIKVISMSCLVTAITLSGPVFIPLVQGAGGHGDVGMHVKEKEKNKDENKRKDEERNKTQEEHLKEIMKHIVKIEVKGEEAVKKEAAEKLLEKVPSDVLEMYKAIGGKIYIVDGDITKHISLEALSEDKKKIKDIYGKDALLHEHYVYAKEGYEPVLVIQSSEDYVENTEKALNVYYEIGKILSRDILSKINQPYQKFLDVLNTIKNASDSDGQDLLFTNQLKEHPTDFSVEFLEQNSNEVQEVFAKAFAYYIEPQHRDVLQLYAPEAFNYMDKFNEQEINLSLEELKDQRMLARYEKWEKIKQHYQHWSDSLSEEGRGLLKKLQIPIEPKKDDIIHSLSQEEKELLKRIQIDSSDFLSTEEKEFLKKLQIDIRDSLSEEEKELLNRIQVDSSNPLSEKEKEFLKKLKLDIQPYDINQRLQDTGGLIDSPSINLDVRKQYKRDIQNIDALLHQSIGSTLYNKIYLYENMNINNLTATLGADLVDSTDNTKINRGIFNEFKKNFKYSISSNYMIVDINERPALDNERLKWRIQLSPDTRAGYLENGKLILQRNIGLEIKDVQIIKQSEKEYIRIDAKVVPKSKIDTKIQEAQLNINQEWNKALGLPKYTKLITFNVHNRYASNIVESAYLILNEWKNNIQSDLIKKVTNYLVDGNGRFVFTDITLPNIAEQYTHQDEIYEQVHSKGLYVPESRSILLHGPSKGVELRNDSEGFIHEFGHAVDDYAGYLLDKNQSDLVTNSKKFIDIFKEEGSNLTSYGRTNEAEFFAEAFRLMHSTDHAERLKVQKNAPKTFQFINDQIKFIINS
# Bead autofluor = flagged as autofluorescent in microsphere protease counterscreen. AID 624483. compound autofluorescence counterscreen, microsphere flow cytometry; active compounds read high. 360,000 tested, 3.1% active. fluorescence intensity (no concentration beside the values); in the data active = fluorescence intensity above about 16000; inconclusive = no clear call, values can overlap the other calls
# BoNT A protease = BoNT/A light chain protease inhibitors, primary screen, biochemical, flow cytometry, MLPCN library | multiplex microsphere protease substrate cleavage | 360,000 tested, 0.17% active | inhibition, % at 10 µM | Botulinum neurotoxin type A light chain protease (Clostridium botulinum A str. ATCC 3502) | AID 588499, 2011; also: plate controls were buffer without enzyme for full effect and enzyme alone for no effect
# BoNT F protease = BoNT/F light chain protease inhibitors, primary screen, biochemical, flow cytometry, MLPCN library; Multiplex microsphere protease cleavage assay; inhibition, % at 10 µM; 360,000 tested, 0.22% active; in the data active = inhibition above about 35%, passing the limit was not always enough; inconclusive = no clear call, values can overlap the other calls; also: plate controls were buffer without enzyme for full effect and enzyme alone for no effect
# * = called active by the depositor; ? = inconclusive; . = not tested or not shown. Rule as the data show it, unless noted: active = inhibition above about 30%; inconclusive = no clear call, values can overlap the other calls; inactive = below that.
SMILES,MazEF act,Anthrax LF prot,Bead autofluor,BoNT A protease,BoNT F protease
O=C(COC(=O)c1cccs1)Nc1nc(-c2ccccc2)cs1,-10,9,7439,1,-2
CCCC(=O)Nc1c2c(nn1-c1cccc(C)c1C)CS(=O)(=O)C2,-7,2,3440,-2,-9
O=C1CC(=O)C(n2cncn2)C(c2c(F)cccc2Cl)C1 (stereo not given),2,-1,22544*,2,4
Cc1ccc(S(=O)(=O)N2CCCN(S(=O)(=O)c3ccc(C)c(C)c3)CC2)cc1C,-3,-7,16751*,-2,-3
Cc1ccc(CNC(=O)c2cc(S(=O)(=O)N3CCOCC3)cn2C)cc1,6,-4,4944,0,-10
CC(=O)N(C)c1ccc(NS(=O)(=O)Cc2ccccc2)cc1,-12,0,22151*,?,1
CCCN=C(N)/C(C(=O)OCC)=C(\O)c1ccc(OC)cc1,-1,-12,21368*,4,2
COCCN(C(=O)CSc1n[nH]c(-c2ccccc2)n1)c1c(N)n(Cc2ccccc2)c(=O)[nH]c1=O,-1,-4,?,-28,-44
O=C(NCc1ccccn1)c1cc(S(=O)(=O)N2CCCCC2)ccc1Cl,2,0,5008,4,?
CCOC(=O)N1CCN(C(=O)c2ccc3c(=O)n(-c4ccc(OC)cc4)c(=S)[nH]c3c2)CC1,-21,1,3148,-2,-38
CCOc1cc(S(=O)(=O)NCc2ccccc2)c(OCC)cc1-n1cnnn1,-14,-2,21889*,?,5
CC(NC(=O)CSc1ncnc2nc[nH]c12)c1ccccc1 (stereo not given),-7,-6,21770*,1,4
COc1ccc(C(c2nnnn2Cc2ccccc2)N2CCN(C/C=C/c3ccccc3)CC2)cc1 (stereo not given),.,0,6090,0,-4
Cc1ccc(S(=O)(=O)N2CCCC2C(=O)O)s1 (stereo not given),-11,0,24047*,-2,-4
Cc1onc(-c2ccccc2Cl)c1C(=O)N1CC(C)OC(C)C1 (stereo not given),5,-6,23411*,?,-3
Cn1c(=O)oc2cc(S(=O)(=O)NCCC(=O)NCCc3ccc(Cl)cc3)ccc21,-6,-9,19293*,2,1
NC(COCc1ccccc1)c1csc(Nc2ccccn2)n1 (stereo not given),.,0,4102,-1,-19
CCCn1c(SCC(=O)N(C)CC(=O)Nc2ccc(C)cc2)n[nH]c1=O,7,?,5903,0,-7
O=C(O)c1[nH]c2ccccc2c1NS(=O)(=O)c1ccc(F)cc1,4,.,.,.,.
COc1ccccc1C(=O)COC(=O)Cc1c[nH]c2ccccc12,6,5,5107,6,33
CCOc1ccc(S(=O)(=O)N2CCCC(C(=O)NCc3ccncc3)C2)cc1Cl (stereo not given),-13,7,3276,-6,-9
O=C(CCc1ccccc1)NNC(=O)COc1ccccc1,6,-2,24872*,?,-4
N#Cc1cc(C#N)c(N2CCN(c3cccc(Cl)n3)CC2)nc1N,-3,-11,19498*,-14,-117
CCOC(=O)CC1CCCCN1C(=O)CCCn1nnnc1CN1CCC(C)CC1 (stereo not given),1,1,5996,0,4
C=CCNCCOCCOc1ccc(C)cc1[N+](=O)[O-],-2,-3,21806*,1,2
SMILES,MazEF act,Anthrax LF prot,Bead autofluor,BoNT A protease,BoNT F protease
CCCCNc1nnc(SCC(=O)c2c(N)n(C3CC3)c(=O)[nH]c2=O)s1,5,3,4237,0,6
CCOC(=O)c1c(C)[nH]c(C(=O)COC(=O)C(C)N2C(=O)C3CCCCC3C2=O)c1C (stereo not given),-2,-3,24956*,-8,-9
O=C(CSCCc1ccccn1)Nc1ccc(Br)cn1,3,0,23013*,0,-1
Cc1cc(C)nc(NC(=O)c2c(F)c(F)c(F)c(C(=O)Nc3cc(C)cc(C)n3)c2F)c1,-3,10,4073,-2,?
Cc1ccc(N=Cc2sc(O)c3ccccc23)c(C)c1,691*,-6,9519,1,13
COc1ccc(-c2cc(C(=O)NCc3cccc(Cl)c3)[nH]n2)c(C)c1,.,-6,4183,-1,5
COc1ccc(-c2nc(CS(=O)(=O)CC(=O)NCCc3cc(OC)ccc3OC)c(C)o2)cc1,-3,-3,17109*,-2,-2
Cc1ccc(-n2c(Cc3cccn3C)nnc2SCC(=O)Nc2ccc3c(c2)OCO3)cc1,-8,-1,24086*,-1,-4
CCOC(=O)C1=C(C)Nc2sc(C(=O)c3ccc(OC)cc3)c(N)c2C1c1ccc(C(=O)OC)cc1 (stereo not given),4,21,9298,30*,12
CCCCCCCN1C2=NCCCN2c2ccccc21,926*,0,4584,0,-3
Cc1csc(NC(=O)CSc2nc3ccccc3s2)n1,7,-3,2323,-1,8
COc1ccc(/C=N/N2CCOCC2)cc1Cn1cc([N+](=O)[O-])cn1,10,-6,5260,0,2
Cc1noc(C)c1C(=O)Nc1ccc(C#N)cc1,3,-4,5990,-1,-9
Cc1ccc2c(c1)N(CCC(=O)N1CCC3(CC1)OCCO3)C(=O)C(C)O2 (stereo not given),-7,-10,6156,1,1
CCCn1c(C2CCCN2c2nc(-c3cccc(Br)c3)cs2)nc2ccccc21 (stereo not given),-6,2,4137,-1,1
CCn1c(SCC(=O)N2CCCc3ccccc32)nc2c1c(=O)n(C)c(=O)n2C,4,0,22886*,?,0
CC[C@H](C)[C@H](NC(=O)c1ccc(Cl)cc1)C(=O)OCC(=O)c1c(N)n(C)c(=O)n(C)c1=O,8,-7,3644,0,-1
COc1ccc(CCNC(=O)C2CC(=O)N(C3CCCCCCC3)C2)cc1OC (stereo not given),-17,-2,24165*,-3,-3
CCOC(=O)/C=C1\CC(=O)Nc2cc(C)c(C)cc2N1,-15,-1,20731*,-2,-2
CCCC(=O)Nc1cc(-c2nn(C)c(=O)c3ccccc23)ccc1OC,2,?,?,?,6
CCc1ccc(CNc2ccc3c(c2)ncn3CC)cc1,8,-2,3739,1,?
COc1cccc(-c2nnc3sc(-c4ccccn4)nn23)c1,1,2,2173,0,-6
O=C(Nc1nc2ccc(S(=O)(=O)N3CCCCC3)cc2s1)c1cccnc1,4,-7,21943*,6,6
